# Inconclusive results are not listed. Unmarked numbers belong to inactive results. Activity calls are given as the source filed them. The call rests on the fitted dose curve; in most records, active means well fitted inhibition curve with a large enough effect; inconclusive means small, poorly fitted or top-dose-only effect; inactive means no such curve, though single readings can be large or run the other way. Where a SMILES comes first, the peptide text is derived from it.
# Assay: Primary qHTS for inhibitors of nuclear receptor binding SET domain protein 2 (NSD2) in an RCH-ACV wild type WT cells (2C) (AID 1645877); further: nearly all actives have a fitted effect of over 70% in size
# Settings: RCH-ACV (leukaemia line) NSD2 WT (2C) viability, CellTiter-Glo, 72 h; series mostly up to 44.9 µM; activity change, negative = cell killing: at the top concentration
# On the % scale 0 is the no-effect control and ±100 the full control effect.
Structure (SMILES),outcome,"activity change, negative = cell killing"
COc1ccc(C(=O)NCc2cc(C(C)C)no2)cc1OC1CCN(C)CC1,inactive,
COC(=O)C[C@H]1C(C)(C)[C@H](OC(=O)C(C)C)C2CC3=C4CC(=O)O[C@@H](c5ccoc5)[C@]4(C)CCC3[C@@]1(C)C2=O (stereo partly drawn),,-24.5% [at 17.3 µM]
CC1(C)C=Cc2c(ccc3c2[N+]([O-])=C2C3(O)CC34NC(=O)C5(CCCN5C3=O)CC4C2(C)C)O1 (stereo not drawn),inactive [at 17.3 µM],
NC1(c2ccc(NC(=O)c3ccnc(-c4cc(C(=O)O)ccn4)c3)cc2)CC1,,1.17%
CC1(C)CC[C@]2(C(=O)O)CC[C@]3(C)C(=CCC4[C@@]5(C)C[C@@H](O)[C@H](O)[C@@](C)(CO)C5CC[C@]43C)C2C1 (stereo partly drawn),,4.23% [at 17.3 µM]
C=C(C)[C@@H]1CC[C@]2(CO)CC[C@]3(C)[C@H](CC[C@@H]4[C@@]5(C)CC[C@H](O)C(C)(C)[C@@H]5CC[C@]43C)[C@@H]12,inactive [at 17.3 µM],
CCN1CCN(C(=O)N[C@@H](C(=O)N[C@@H]2C(=O)N3[C@@H]2SC(C)(C)[C@@H]3C(=O)O)c2ccccc2)C(=O)C1=O,inactive,
CC1(C(=O)O)CC[C@]2(C(=O)OC3OC(CO)C(O)C(O)C3O)CC[C@]3(C)C(=CCC4[C@@]5(C)CC[C@H](OC6OCC(O)C(O)C6OC6OC(CO)C(O)C(O)C6O)C(C)(C)C5CC[C@]43C)C2C1 (stereo partly drawn),,-0.731% [at 9.23 µM]
C/C=C/C=C/[C@@H]1O[C@](O)([C@H](CC)C(=O)NC/C=C/C=C(\C)[C@@H](OC)[C@@H](C)[C@@H]2O[C@H](/C=C/C=C/C=C(\C)C(=O)c3c(O)ccn(C)c3=O)[C@H](O)[C@@H]2O)[C@H](O)[C@H](O)C1(C)C,inactive [at 9.23 µM],
CC1=C2C3OC(=O)C(C)C3(O)CCC2(C)CCC1 (stereo not drawn),,-3.72%
NC(=O)C(O[C@@H]1O[C@H](CO[C@@H]2O[C@H](CO)[C@@H](O)[C@H](O)[C@H]2O)[C@@H](O)[C@H](O)[C@H]1O)c1ccccc1 (stereo partly drawn),,-4.42% [at 17.3 µM]
C=C1C[C@H](O)[C@@H](O)[C@@]2(C)C1[C@@H](O)[C@H]1OC(=O)C3[C@@H](C)[C@@H](O)[C@H](O)C2[C@]31C (stereo partly drawn),,-18.8%
CSCC[C@H](NC(=O)[C@H](CO)NC(=O)[C@H](CCC(=O)O)NC(C)=O)C(=O)N[C@H](C=O)CC(=O)O (Ac-ESMD-aldehyde),,-15.7% [at 9.23 µM]
CC(C)=CCC(O)[C@](C)(O)C1[C@H](O)C[C@@]2(C)C3CC=C4C(C[C@H](O)[C@@H](O[C@@H]5O[C@H](CO)[C@@H](O)[C@H](O)[C@H]5O)C4(C)C)[C@]3(C)C(=O)C[C@]12C (stereo partly drawn),,-14.6% [at 17.3 µM]
CC1CCC23COC(=O)C2=CC(O)CC3C1(C)CCc1ccoc1 (stereo not drawn),,-6.61%
CC(=O)O[C@@H](C[C@@H]1C=C(C)C(=O)O1)[C@H](C)[C@H]1CCC2[C@@]3(C)CC[C@H](O[C@@H]4O[C@H](CO)[C@@H](O)[C@H](O)[C@H]4O[C@@H]4O[C@@H](C)[C@H](O)[C@@H](O)[C@H]4O)C(C)(C)C3CC[C@@]2(C)[C@@]12COC(=O)C2 (stereo partly drawn),,-8.37% [at 9.23 µM]
C=C1C(=O)O[C@@H]2CC(C)=C([C@@H](C)CCCOC(C)=O)[C@@H](O)[C@H]12,,-20.3%
COc1cc(C(C)=O)ccc1O[C@@H]1O[C@H](CO)[C@@H](O)[C@H](O)[C@H]1O,,-14.7%
COC(=O)C1=COC(O[C@@H]2O[C@H](CO)[C@@H](O)[C@H](O)[C@H]2O)[C@@H]2[C@@](C)(O)[C@@H](OC(=O)/C=C/c3ccccc3)C[C@]12O (stereo partly drawn),inactive [at 17.3 µM],

Structure (SMILES),outcome,"activity change, negative = cell killing"
O=C(/C=C/c1ccc(O)c(O)c1)O[C@H]1[C@H](OC2CCCCC2O)O[C@H](CO)[C@@H](O)[C@@H]1O (stereo partly drawn),,-21.7% [at 17.3 µM]
C=C1C(O)CC2C(C(=O)O)=COC(O[C@@H]3O[C@H](COC(=O)c4ccc(O)cc4)[C@@H](O)[C@H](O)[C@H]3O)C12 (stereo partly drawn),,-9.84% [at 17.3 µM]
COC(=O)c1c(CC=C(C)C)c(OC2OC(CO)C(O)C(O)C2O)c2ccccc2c1OC1OC(CO)C(O)C(O)C1O (stereo not drawn),,3.58% [at 17.3 µM]
OCC1=C[C@@H](O)[C@@H]2C=CO[C@@H](O[C@@H]3O[C@H](CO)[C@@H](O)[C@H](O)[C@H]3O)[C@H]12,inactive,
C=CC(C)(O)CC/C=C(\C)C1CC=C(C)C(=O)O1 (stereo not drawn),,-25.4%
CC1=C(CO)C2(C)CCCC(C)(C)C2C(O)C1O (stereo not drawn),inactive,
Cn1nccc1-c1ccccc1Oc1ccc(S(=O)(=O)Nc2nccs2)cc1C#N,inactive,
CSCC1OC(n2cnc3c(N)ncnc32)C(O)C1O (stereo not drawn),inactive,
O=C(/C=C/c1ccc(O)cc1)OC[C@H]1O[C@H](O[C@@]2(CO)O[C@@H](CO)[C@H](O)[C@H]2O)[C@H](O)[C@@H](O)[C@@H]1O,inactive [at 17.3 µM],
C=CC1(C)C=C2CC[C@H]3[C@@](C)(C(=O)O)CCC[C@]3(C)C2CC1 (stereo partly drawn),inactive,
CC(C)C1NC(=O)C2CCCN2C1=O (stereo not drawn),inactive,
C[C@@H]1O[C@@H](O[C@H]2[C@H](O)[C@@H](O)[C@H](OC(=O)[C@]34CCC(C)(C)C[C@H]3C3=CCC5[C@@]6(C)CC[C@H](O[C@@H]7O[C@H](C(=O)O)[C@@H](O)[C@H](O)[C@H]7O)C(C)(C)C6CC[C@@]5(C)[C@]3(C)CC4)O[C@@H]2CO)[C@H](O)[C@H](O)[C@H]1O (stereo partly drawn),,-1.6% [at 9.23 µM]
Nc1ccc(-n2nc(C(F)(F)F)cc2C(F)(F)F)cc1,,-11.5%
Cc1cc(O[C@@H]2O[C@H](COC(=O)CC(=O)O)[C@@H](O)[C@H](O)[C@H]2O)c(C(C)C)cc1O,,-25% [at 17.3 µM]
CC1OC(O[C@@H]2[C@@H](O)[C@H](OC(=O)[C@]34CCC(C)(C)C[C@H]3C3=CCC5[C@@]6(C)CC[C@H](O[C@@H]7O[C@H](C(=O)O)[C@@H](O)[C@H](O[C@@H]8OC[C@@H](O)[C@H](O)[C@H]8O)[C@H]7O[C@@H]7O[C@H](CO)[C@H](O)[C@H](O)[C@H]7O)[C@@](C)(C=O)C6CC[C@@]5(C)[C@]3(C)C[C@H]4O)O[C@H](C)[C@@H]2OC2OC(C)C(OC3OCC(O)C(O)C3O)C(O)C2O)C(O)C(O)C1O (stereo partly drawn),,-13.7% [at 9.23 µM]
C[C@]12CC[C@@H]3c4ccc(O)cc4CC[C@H]3[C@@H]1C[C@@H](O[C@@H]1O[C@H](C(=O)O)[C@@H](O)[C@H](O)[C@H]1O)[C@@H]2O,,-14.7%
COC(=O)C1=COC(O[C@@H]2O[C@H](COC(=O)/C=C/c3ccc(O)cc3)[C@@H](O)[C@H](O)[C@H]2O)C2C(CO)=CCC12 (stereo partly drawn),,-2.48% [at 17.3 µM]
C=C(CCO)C(=O)OCC1OCC(OC(=O)C(=C)CCO[C@@H]2O[C@H](CO)[C@@H](O)[C@H](O)[C@H]2O)C(O)C1O (stereo partly drawn),inactive [at 17.3 µM],
C[C@@H]1O[C@@H](O[C@H]2[C@H](Oc3cc(O)c(C(=O)CCc4ccc(O)cc4)c(O)c3)O[C@H](CO)[C@@H](O)[C@@H]2O)[C@H](O)[C@H](O)[C@H]1O,inactive,
